Results taken from ChEMBL document CHEMBL3988442, “University of Dundee, Small-Polar-MMV Screening Library” (2021).
For some assays here: Results with a measured potency or affinity are listed apart.

Experiments:
Parameters in all cases: scale not given: direction of the effect not stated beside the values
[1] = target: Protein translocase subunit SecA (Escherichia coli (strain K12)) (UniProt P10408); assay: Assay to Identify E. coli SecA ATPase Inhibitors; type: functional; settings: 30 µM
[2] = target: T1, Ubiquitin-activating enzyme e1, putative (Leishmania donovani (strain BPK282A1)) (UniProt E9BSI1); assay: Leishmania donovani Ubiquitin Activating Enzyme (LdE1); type: functional; settings: 30 µM
T1 sequence (whole entry): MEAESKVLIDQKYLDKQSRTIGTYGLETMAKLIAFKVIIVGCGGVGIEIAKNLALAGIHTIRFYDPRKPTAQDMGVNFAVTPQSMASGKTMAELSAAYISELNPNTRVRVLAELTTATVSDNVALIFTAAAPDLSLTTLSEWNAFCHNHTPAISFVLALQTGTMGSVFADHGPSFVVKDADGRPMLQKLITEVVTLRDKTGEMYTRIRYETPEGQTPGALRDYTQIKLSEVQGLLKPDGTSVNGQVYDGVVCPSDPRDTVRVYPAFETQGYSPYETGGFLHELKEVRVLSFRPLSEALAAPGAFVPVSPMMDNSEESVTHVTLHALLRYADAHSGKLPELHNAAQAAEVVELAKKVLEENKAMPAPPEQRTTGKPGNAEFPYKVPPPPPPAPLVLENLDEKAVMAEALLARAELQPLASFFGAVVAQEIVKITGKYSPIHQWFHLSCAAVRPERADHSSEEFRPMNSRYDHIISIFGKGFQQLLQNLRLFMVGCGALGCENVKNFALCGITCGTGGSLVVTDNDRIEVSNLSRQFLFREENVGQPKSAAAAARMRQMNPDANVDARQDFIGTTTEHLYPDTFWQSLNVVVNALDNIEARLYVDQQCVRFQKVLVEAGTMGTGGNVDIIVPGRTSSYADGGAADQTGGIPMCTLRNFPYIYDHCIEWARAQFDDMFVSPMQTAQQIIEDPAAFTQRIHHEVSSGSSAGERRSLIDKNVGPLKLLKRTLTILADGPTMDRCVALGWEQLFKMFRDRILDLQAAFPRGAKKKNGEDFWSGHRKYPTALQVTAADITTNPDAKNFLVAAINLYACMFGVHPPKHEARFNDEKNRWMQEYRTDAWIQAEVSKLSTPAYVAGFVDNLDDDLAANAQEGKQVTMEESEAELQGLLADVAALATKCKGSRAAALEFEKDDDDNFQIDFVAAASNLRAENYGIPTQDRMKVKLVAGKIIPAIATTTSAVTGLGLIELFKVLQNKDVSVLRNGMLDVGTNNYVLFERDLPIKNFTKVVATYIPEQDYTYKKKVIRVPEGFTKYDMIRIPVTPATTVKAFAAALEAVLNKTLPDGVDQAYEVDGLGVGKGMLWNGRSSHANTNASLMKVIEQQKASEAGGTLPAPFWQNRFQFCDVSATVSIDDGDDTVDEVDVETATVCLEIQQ

[3] = target: AMP-activated protein kinase, AMPK (Homo sapiens) (UniProt P54646+O43741+P54619+Q9UGJ0+Q9Y478+Q13131+Q9UGI9); assay: AMP-dependent Kinase enzyme assay. An in vitro enzyme assay that detects ADP turnover that is directly proportional to AMPK activity. This uses naive AMPK that is activated during the assay with MK-8722; type: functional; settings: 30 µM
[4] = target: Sialic acid-binding Ig-like lectin 9 (Homo sapiens) (UniProt Q9Y336); assay: Hs-Siglec9 ALPHAscreen SOP 20170721; settings: 10 µM
Trypanosoma cruzi = assay: Trypanosoma cruzi phosphomannomutase and mannose-1-phosphate guanylyltransferase assay; type: functional; settings: 10 µM
[5] = target: T2, Arginase-2, mitochondrial (Homo sapiens) (UniProt P78540); assay: in vitro enzyme assay to detect the production of urea directly proportional to the activity of Arginase II; type: functional; settings: 33.3 µM; note: in the data most compounds retested in dose-response had high values
T2 sequence (whole entry): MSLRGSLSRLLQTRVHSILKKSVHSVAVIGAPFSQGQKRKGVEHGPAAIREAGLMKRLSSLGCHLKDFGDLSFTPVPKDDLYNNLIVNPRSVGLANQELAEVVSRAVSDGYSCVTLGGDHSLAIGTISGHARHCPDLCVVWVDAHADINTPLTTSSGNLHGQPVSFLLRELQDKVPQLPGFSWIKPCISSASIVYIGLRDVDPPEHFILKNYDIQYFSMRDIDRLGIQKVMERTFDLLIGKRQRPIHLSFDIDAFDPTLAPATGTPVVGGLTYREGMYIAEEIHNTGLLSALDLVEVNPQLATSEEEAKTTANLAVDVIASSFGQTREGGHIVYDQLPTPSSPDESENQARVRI

[6] = target: T3, Proteasome subunit beta (Trypanosoma cruzi) (UniProt O96673); assay: Trypanosoma cruzi proteasome chymotrypsin-like activity (TcProtChymo) assay.; note: in the data most compounds retested in dose-response had high values; type: functional; settings: 9.37 µM
T3 sequence (whole entry): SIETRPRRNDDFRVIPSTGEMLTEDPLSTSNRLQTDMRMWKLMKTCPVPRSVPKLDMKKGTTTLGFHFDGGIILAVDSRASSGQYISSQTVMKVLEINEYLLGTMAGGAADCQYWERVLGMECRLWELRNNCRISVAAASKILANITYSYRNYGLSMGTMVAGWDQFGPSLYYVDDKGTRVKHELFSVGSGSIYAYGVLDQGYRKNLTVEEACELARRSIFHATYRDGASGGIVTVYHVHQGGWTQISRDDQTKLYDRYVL

Homo sapiens = species: Homo sapiens; assay: To identify inhibition of the IFN signalling (Jak-Stat) pathway via expression of an eGFP reporter gene under the control of an IFN-stimulated response element (ISRE) containing MxA promoter.; type: functional; settings: 30 µM
[7] = target: T4, Tyrosyl-tRNA synthetase, putative (Trypanosoma cruzi (strain CL Brener)) (UniProt Q4DSP6); assay: Trypanosoma cruzi tyrosyl tRNA synthetase (TcYRS) _High Tyrosine SOP; type: functional; settings: 30 µM; note: in the data most compounds retested in dose-response had high values
T4 sequence (whole entry): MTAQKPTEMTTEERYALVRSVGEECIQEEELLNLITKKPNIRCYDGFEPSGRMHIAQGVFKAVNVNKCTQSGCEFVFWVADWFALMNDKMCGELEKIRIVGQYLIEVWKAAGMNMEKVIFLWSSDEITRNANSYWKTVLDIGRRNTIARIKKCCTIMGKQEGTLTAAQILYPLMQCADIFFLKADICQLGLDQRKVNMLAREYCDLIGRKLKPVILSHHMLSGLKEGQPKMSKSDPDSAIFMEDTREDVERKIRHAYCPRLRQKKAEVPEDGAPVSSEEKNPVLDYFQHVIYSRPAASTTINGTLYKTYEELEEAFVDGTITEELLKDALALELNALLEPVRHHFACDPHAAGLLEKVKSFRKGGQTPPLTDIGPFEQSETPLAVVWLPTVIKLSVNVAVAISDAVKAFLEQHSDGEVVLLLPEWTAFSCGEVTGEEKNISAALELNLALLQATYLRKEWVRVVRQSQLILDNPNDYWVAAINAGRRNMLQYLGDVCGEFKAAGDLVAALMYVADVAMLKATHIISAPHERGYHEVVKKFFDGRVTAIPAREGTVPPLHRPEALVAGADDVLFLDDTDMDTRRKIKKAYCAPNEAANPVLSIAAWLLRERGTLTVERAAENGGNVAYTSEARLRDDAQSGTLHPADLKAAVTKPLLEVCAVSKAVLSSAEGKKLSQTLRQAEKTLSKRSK

[8] = target: T4, Tyrosyl-tRNA synthetase, putative (Trypanosoma cruzi (strain CL Brener)); assay: Trypanosoma cruzi tyrosyl tRNA synthetase (TcYRS) SOP; type: functional; settings: 30 µM
[9] = target: Chromo domain-containing protein 1 (Saccharomyces cerevisiae (strain ATCC 204508 / S288c) (Baker's yeast)) (UniProt P32657); assay: ScCHD-1 Enzyme Inhibition Assay; type: functional; settings: 30 µM; note: in the data most compounds retested in dose-response had high values
Chromo domain-containing protein 1 (Saccharomyces cerevisiae (strain ATCC 204508 / S288c) (Baker's yeast)), sequence (P32657 whole entry, the tested form may be a part): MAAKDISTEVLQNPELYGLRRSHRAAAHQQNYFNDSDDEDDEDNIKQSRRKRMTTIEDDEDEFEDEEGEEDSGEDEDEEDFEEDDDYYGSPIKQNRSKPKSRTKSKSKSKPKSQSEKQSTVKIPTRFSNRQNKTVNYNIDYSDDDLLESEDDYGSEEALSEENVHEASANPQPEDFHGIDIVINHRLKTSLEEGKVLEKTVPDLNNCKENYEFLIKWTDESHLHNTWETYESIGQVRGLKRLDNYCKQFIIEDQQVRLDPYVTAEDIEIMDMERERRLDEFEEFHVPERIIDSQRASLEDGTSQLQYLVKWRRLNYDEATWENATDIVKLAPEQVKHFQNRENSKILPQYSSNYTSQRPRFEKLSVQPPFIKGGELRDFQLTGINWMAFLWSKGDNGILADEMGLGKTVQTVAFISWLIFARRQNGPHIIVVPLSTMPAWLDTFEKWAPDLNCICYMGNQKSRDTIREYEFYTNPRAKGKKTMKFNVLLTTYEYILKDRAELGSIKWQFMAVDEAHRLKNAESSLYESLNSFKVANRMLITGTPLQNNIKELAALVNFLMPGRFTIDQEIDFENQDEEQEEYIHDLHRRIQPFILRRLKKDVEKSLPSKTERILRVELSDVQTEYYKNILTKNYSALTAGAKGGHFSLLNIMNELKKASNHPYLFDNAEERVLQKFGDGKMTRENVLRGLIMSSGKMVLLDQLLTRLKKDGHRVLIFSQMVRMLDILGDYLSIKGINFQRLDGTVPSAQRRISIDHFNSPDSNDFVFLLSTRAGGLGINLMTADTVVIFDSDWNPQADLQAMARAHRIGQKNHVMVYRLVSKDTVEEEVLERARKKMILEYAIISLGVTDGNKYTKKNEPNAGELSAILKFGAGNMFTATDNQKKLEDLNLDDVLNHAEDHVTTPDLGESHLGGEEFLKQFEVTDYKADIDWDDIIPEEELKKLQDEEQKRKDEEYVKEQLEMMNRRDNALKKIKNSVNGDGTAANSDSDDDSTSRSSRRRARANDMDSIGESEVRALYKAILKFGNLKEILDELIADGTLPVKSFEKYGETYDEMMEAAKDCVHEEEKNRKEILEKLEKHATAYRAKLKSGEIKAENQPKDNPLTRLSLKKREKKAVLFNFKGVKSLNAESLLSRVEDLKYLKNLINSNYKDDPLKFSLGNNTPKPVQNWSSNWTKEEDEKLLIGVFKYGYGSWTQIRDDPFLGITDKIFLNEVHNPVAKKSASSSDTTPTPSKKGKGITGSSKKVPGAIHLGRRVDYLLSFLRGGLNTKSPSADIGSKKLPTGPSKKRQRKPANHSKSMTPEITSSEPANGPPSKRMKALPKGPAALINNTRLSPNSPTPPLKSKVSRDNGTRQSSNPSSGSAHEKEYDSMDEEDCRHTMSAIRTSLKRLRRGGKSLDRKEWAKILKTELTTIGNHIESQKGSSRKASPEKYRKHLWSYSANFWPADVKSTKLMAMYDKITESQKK

Protein translocase subunit SecA (Escherichia coli (strain K12)), sequence (P10408 whole entry): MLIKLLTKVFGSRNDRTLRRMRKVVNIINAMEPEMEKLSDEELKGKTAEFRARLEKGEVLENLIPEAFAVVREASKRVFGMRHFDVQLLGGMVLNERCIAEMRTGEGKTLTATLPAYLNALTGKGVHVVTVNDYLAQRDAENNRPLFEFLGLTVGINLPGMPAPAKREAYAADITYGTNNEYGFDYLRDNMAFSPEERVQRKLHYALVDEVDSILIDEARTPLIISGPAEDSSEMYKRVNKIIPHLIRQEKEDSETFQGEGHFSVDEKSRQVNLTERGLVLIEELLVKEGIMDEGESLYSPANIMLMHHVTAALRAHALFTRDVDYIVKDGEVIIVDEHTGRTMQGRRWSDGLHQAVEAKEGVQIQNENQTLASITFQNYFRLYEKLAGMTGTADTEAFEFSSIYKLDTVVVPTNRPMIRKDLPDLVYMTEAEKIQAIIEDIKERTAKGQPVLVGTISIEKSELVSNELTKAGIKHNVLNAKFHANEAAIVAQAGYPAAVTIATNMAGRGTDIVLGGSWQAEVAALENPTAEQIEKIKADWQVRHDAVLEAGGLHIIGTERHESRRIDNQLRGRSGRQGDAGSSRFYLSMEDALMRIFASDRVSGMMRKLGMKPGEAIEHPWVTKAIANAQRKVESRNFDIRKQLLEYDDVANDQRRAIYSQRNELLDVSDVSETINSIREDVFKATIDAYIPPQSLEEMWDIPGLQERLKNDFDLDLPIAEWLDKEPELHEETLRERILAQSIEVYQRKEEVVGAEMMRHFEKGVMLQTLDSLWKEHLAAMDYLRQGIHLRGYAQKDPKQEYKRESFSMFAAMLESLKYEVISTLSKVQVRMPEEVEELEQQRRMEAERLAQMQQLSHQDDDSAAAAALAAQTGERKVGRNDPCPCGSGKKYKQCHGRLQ
Sialic acid-binding Ig-like lectin 9 (Homo sapiens), sequence (Q9Y336 whole entry): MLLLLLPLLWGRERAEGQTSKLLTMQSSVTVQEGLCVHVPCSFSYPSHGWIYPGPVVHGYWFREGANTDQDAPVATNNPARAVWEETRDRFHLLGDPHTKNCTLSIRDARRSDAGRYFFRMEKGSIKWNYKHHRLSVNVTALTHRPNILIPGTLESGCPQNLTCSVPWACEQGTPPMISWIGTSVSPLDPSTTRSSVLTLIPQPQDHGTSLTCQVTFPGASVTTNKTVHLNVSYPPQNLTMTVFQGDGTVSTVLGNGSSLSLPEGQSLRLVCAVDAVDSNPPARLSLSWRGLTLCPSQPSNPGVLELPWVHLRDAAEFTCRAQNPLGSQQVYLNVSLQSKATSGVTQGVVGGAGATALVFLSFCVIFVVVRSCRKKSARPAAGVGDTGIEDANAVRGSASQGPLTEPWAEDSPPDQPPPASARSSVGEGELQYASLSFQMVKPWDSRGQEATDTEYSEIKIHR

Compound | Percent Effect [1] [%] | Percent Effect [2] [%] | Percent Effect [3] [%] | Percent Effect [4] [%] | Percent Effect (Trypanosoma cruzi) [%] | Percent Effect [5] [%] | Percent Effect [6] [%] | Percent Effect (Homo sapiens) [%] | Percent Effect [7] [%] | Percent Effect [8] [%] | Percent Effect [9] [%]
COCCCn1c(CN2CCCC(O)C2)cnc1S(=O)(=O)C1CCCC1 (configuration not stated) | -5.06 | 10.4 | -2.5 | 10.5 | 4.62 | -85.5 | 3.99 | -9.18 | 3.23 | 11.1 | -11
O=C(CCc1nc2cccnc2[nH]1)NCc1ccc2c(c1)OCO2 | -3.15 | 12 | 2.23 | 0.158 | 0 | -10.4 | 14.1 | -11.6 | 9.52 | 17.9 | -10
CC(CNCc1ccncc1)Oc1ccccn1 (configuration not stated) | -0.77 | 9.33 | -1.66 | 5.01 | 0 | -15.3 | 13.9 | 2.27 | 4.23 | 7.69 | -10.8
O=C1CC2(CCCCC2)CC(=O)N1CC(O)COCc1ccc(Cl)cc1 (configuration not stated) | -4.15 | -10.8 | -0.127 | -2.3 | -1.66 | -0.744 | -2.66 | 2.65 | -2.15 | -6.17 | 6.87
COCCO[C@H]1CCN(Cc2cccs2)[C@H]1Cc1cccnc1 | -3.38 | 0 | -12.3 | 20.5 | 6.35 | -1.24 | 11.6 | 0.814 | 3.23 | 6.17 | -1.24
Cc1cc(C)n(CCCNC(=O)C(C)NC(=O)c2ccccc2Cl)n1 (configuration not stated) | -2.06 | 5.26 | 4.16 | -4.01 | -2.63 | 0 | 6.81 | -13.1 | 5.32 | 10.4 | -5.43
CC(C)(C)c1nc(CN2CCC(c3nc4cc(Cl)ccc4o3)CC2)no1 | 0.762 | 13.5 | 3.19 | 22.6 | 7.92 | 4.76 | 7.76 | 10.2 | 2.65 | 0 | -5.62
O=C(NCCNCC1CNc2ccnn2C1)c1ccc(F)cc1 (configuration not stated) | -2.2 | 8.11 | -6.99 | 25.4 | 8.3 | 0.476 | 11.6 | -0.126 | 5.82 | 14.6 | -2.41
CS(=O)(=O)NCc1n[nH]c2c1CCN(C(=O)c1ccsc1)C2 | -4.91 | 0 | 2.22 | -3.92 | -3.48 | -59.7 | 10.9 | 5.55 | -2.08 | 0 | -5
CCc1cnc(N2CCC(=O)N(CC3CC3)C(C(C)C)C2)nc1 (configuration not stated) | 3.49 | 13.5 | -2.35 | 11.8 | -0.965 | 4.29 | 8.62 | 29.3 | 3.7 | 12.2 | -1.36
Cc1ccc(N2CCCN(C(=O)c3cc(Cl)c[nH]3)CC2)nn1 | -3.96 | -5.48 | 4.73 | 4.6 | -3.17 | 3.59 | 9.33 | 2.32 | 12.5 | 23.5 | -1.25
CCOCCOc1ccccc1C(=O)N1CCCC(c2ncc[nH]2)C1 (configuration not stated) | -3.41 | 8.22 | 11.4 | 0.341 | 0.979 | 3.64 | 23.2 | 6.64 | 8.6 | 17.5 | -11.5
COc1cccc2c1ccn2CCC(=O)N1CCCC(C(=O)O)C1 (configuration not stated) | -4.55 | 5.26 | -2.19 | -4.72 | -9.64 | 2.37 | 11.2 | 12.8 | -3.19 | 0 | -6.61
CN(C)C1CCN(C(=O)c2ccc(Cn3ccccc3=O)o2)CC1 | -2.62 | 8.11 | 3.53 | 12.9 | 2.88 | 0.924 | 0 | 5.91 | 6.93 | 23.2 | -4.27
COc1ccc(CN2CCCCC2CNC(=O)OC(C)(C)C)cc1F (configuration not stated) | -3.55 | 0 | -2.98 | 21.3 | -1.86 | -1.74 | 0.0858 | -23.7 | -2.15 | 1.24 | -2.09
CCCn1nc2c(cc1=O)CN(Cc1cc(C)on1)CC2 | -5.31 | -2.7 | -46.3 | 0.285 | -1.76 | 7.08 | 17.8 | 9.88 | 6.93 | 6.1 | -7.36
CC(C)c1nn(C)c(Cl)c1CNCC(O)c1cccc(F)c1 (configuration not stated) | -7.69 | 5.2 | -1.22 | -3.98 | 7.35 | -2.32 | 15.8 | 4.38 | 7.62 | 30.6 | -7
Cn1cc(C2CCCN2Cc2csc(C(C)(C)C)n2)cn1 (configuration not stated) | -8.01 | 12.7 | -5.07 | 14.2 | 6.33 | -5.32 | 4.01 | -16.1 | 8.37 | 16.5 | -9.19
OC(CN1CCN(Cc2ccc(F)c(F)c2)CC1)C1CC1 (configuration not stated) | -3.08 | 8.22 | 2.45 | 0.902 | 5.68 | -1.82 | 8.16 | 13.1 | 6.45 | 20 | -6.1
CC(NC(=O)N(C)Cc1ccsc1)c1ccc2c(c1)CCC(=O)N2 (configuration not stated) | -0.422 | 15.8 | 5 | 7.35 | 1.13 | -3.06 | 1.67 | 3.81 | 1.47 | 17.1 | -3.52
CN1CCC(NC(=O)NCc2csc(Br)c2)CC1 | -2.29 | 13.5 | 4.89 | 6.05 | 3.25 | -3.88 | 10.4 | 2.14 | 9.9 | 18.3 | -4.58
CCc1cc(NCCNc2cccnc2)n2nccc2n1 | -3.38 | 2.7 | 3.96 | 4.15 | -3.09 | 1.91 | 10 | 13.2 | 4.76 | 7.32 | -3.82
